NALP3 yeast inh: NALP3 inflammasome inhibitors in reconstituted yeast, primary screen, luminescence, uHTS. inhibition, % at 10 µM. 330,000 compounds, 0.39% hits. Yeast reconstituted NLRP3/ASC/caspase-1, beta-gal luminescence, 24 h;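 active = inhibition of 50% or more; inactive = inhibition below 50%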;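 also: plate controls were induced DMSO wells for no effect and uninduced yeast grown without galactose for full effect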
NALP1 inh: NALP1 inflammasome inhibitors in reconstituted yeast, colorimetric, S. cerevisiae, triplicate retest | S. cerevisiae NALP1/ASC/caspase-1 growth, X-gal OD620, 72 h | inhibition, % at 10 µM | 280,000 compounds, 0.61% hits | AID 2071, 2009; in the data active = inhibition mostly above about 24%, no sharp cut-off; inactive = mostly below about 32%
V-ATPase pH: regulators of yeast V-ATPase proton pumping, primary screen, pHLuorin cytosolic pH fluorescence. 350,000 compounds, 0.37% hits. response, % at 10 µM. S. cerevisiae; in the data active = response mostly above about 7.3%, no sharp cut-off; inactive = mostly below about 5.4%; also: actives read high
Rce1 inhib: yeast Rce1p protease inhibitors, primary screen, biochemical, fluorescence, cell-free homogeneous. CAAX prenyl protease 2 (Saccharomyces cerevisiae (strain ATCC 204508 / S288c)), Q03530. AID 2563, 2010. calls only. 290,000 compounds, 0.27% hits. yeast membranes, quenched prenylated peptide cleavage fluorescence;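 active = fall in fluorescence gain of 50% or more versus controls, with final raw signal at or below 3038400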;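 also: plate controls were neutral control wells for no effect and wells lacking membranes for full effect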
CR mimetic SO: reduction of superoxide in aged yeast, primary screen, HTS | 330,000 compounds, 0.18% hits | superoxide response (% of plate mean), % at 10 µM | AID 2690, 2010 | S. cerevisiae aged cells, superoxide DHE fluorescence; hits give low values;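 active = superoxide response under a set limit, about three screen SD below normal, cut at about 65% in these data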;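 also: yeast aged for seven days with compound at 30 °C before DHE staining; 100% = average MFI of all compound-treated wells on the plate with controls excluded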
PERK inh: block of dimerizer-induced PERK translation repression, primary screen, PERK inhibitor project, CHO PERK-DD cells, SEAP luminescence, HTS; Eukaryotic translation initiation factor 2-alpha kinase 3 (Homo sapiens), Q9NZJ5; CHO PERK-DD fusion, SEAP luminescence translation reporter; inhibition, % at 5.6 µM; 220,000 compounds, 0.17% hits; AID 1416, 2008;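 active = inhibition above the mean inhibition of all tested compounds plus 3 SD, set separately per screening campaign, cut at about 2.9% in these data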;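 also: PERK kinase domain activated by AP20187 dimerizer at 100 nM; 0% = DMSO with dimerizer and 100% = rapamycin at 8.4 µM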
An asterisk follows results filed as active. In the library only some 1.6% were active in any assay of this set; here they are far more common.

What do the screens show for `CSc1ccccc1NC(=O)CN(c1cccc(C)c1)S(C)(=O)=O`?
NALP3 yeast inh: 6; NALP1 inh: -24; V-ATPase pH: 13*; Rce1 inhib: inactive; CR mimetic SO: 98; PERK inh: 0

Results for Cc1cc(C)n(-c2nnc(NCc3ccc(Cl)cc3)nn2)n1 ?
NALP3 yeast inh: 39; NALP1 inh: -10; V-ATPase pH: 1; Rce1 inhib: inactive; CR mimetic SO: 80; PERK inh: 0

Results for CCOC(=O)c1[nH]c2ccc(OC)cc2c1NC(=O)CN1CCC2(CC1)OCCO2 ?
NALP3 yeast inh: 14; NALP1 inh: 12; V-ATPase pH: -5; Rce1 inhib: active; CR mimetic SO: 102; PERK inh: 0

How did CCC(=O)N(C)C[C@H]1Oc2ncc(C#Cc3cccnc3)cc2C(=O)N([C@@H](C)CO)C[C@@H]1C do in these assays?
V-ATPase pH: 1

How did CCOc1ccccc1-c1c2cc(O)c(=O)cc-2oc2cc(O)c(O)cc12 do in these assays?
NALP1 inh: 2; V-ATPase pH: 75*; PERK inh: 1

How did Cc1cccc(C)c1NC(=O)CNC(=O)CNC(=O)c1ccc2ccccc2c1 do in these assays?
V-ATPase pH: -1

Results for Cc1cn(CC(=O)NCc2ccc3c(c2)OCO3)c(=O)[nH]c1=O ?
V-ATPase pH: 5

What do the screens show for `O=C(O)c1ccccc1C(=O)OCC1CCC(=NO)CC1` (stereo unspecified)?
V-ATPase pH: 0

How did COc1ccc(C(=O)NCCNC(C)=O)cc1S(=O)(=O)NCc1ccc(Cl)cc1 do in these assays?
NALP3 yeast inh: 6; NALP1 inh: 28*; V-ATPase pH: -1; Rce1 inhib: inactive; CR mimetic SO: 101; PERK inh: -1

Results for CC(C)(Cl)C1Cc2cc3ccc(=O)oc3cc2O1 (stereo unspecified) ?
NALP3 yeast inh: 9; NALP1 inh: 24*; V-ATPase pH: 0; Rce1 inhib: inactive; CR mimetic SO: 100; PERK inh: 0

What do the screens show for `Oc1ccc(-c2nnc(Nc3cccc(O)c3)c3ccccc23)cc1`?
NALP3 yeast inh: -9; NALP1 inh: 44*; V-ATPase pH: 4; Rce1 inhib: inactive; CR mimetic SO: 91; PERK inh: 1

Results for Cc1ccc(OCCn2cc(/C=C(\C#N)C(=O)NCC3CCCO3)c3ccccc32)cc1C (stereo unspecified) ?
NALP3 yeast inh: 19; NALP1 inh: 45*; V-ATPase pH: 3; Rce1 inhib: inactive; CR mimetic SO: 102; PERK inh: 0

How did C/C(O)=C(\C#N)c1nnc2n1CCCCC2 do in these assays?
NALP3 yeast inh: 19; NALP1 inh: 14; V-ATPase pH: 2; Rce1 inhib: inactive; CR mimetic SO: 78; PERK inh: 2

Results for COc1ccc2c(c1)CCO[C@]21O[C@H](CCO)C[C@H](O)[C@H]1O ?
V-ATPase pH: 2

What do the screens show for `C[C@@H](NCCc1ccc(O)cc1)[C@@H](O)c1ccc(O)cc1`?
NALP3 yeast inh: -4; V-ATPase pH: 3; Rce1 inhib: inactive; CR mimetic SO: 105

How did Nn1c(SC/C=C/c2ccccc2)nnc1-c1ccco1 do in these assays?
NALP3 yeast inh: 12; NALP1 inh: 4; V-ATPase pH: 18*; Rce1 inhib: inactive; CR mimetic SO: 91; PERK inh: 0

Results for Cc1cc(NC(=O)COC(=O)C2CC(=O)N(c3ccc(Cl)cc3)C2)no1 (stereo unspecified) ?
NALP3 yeast inh: 20; NALP1 inh: 16; V-ATPase pH: 16*; CR mimetic SO: 101

How did O=C(CCc1nc2ccccc2[nH]c1=O)OCC(=O)c1cccc2ccccc12 do in these assays?
NALP1 inh: 36*; PERK inh: 1

What do the screens show for `COc1cc(-c2nc3ccccn3c2/N=C/c2ccc(F)cc2)ccc1O`?
NALP3 yeast inh: 15; NALP1 inh: 7; V-ATPase pH: -2; Rce1 inhib: inactive; CR mimetic SO: 98; PERK inh: 1

How did Cc1ccc(-c2nc(SCC(=O)N(C)C3CCS(=O)(=O)C3)[nH]c2-c2ccc(C)cc2)cc1 (stereo unspecified) do in these assays?
NALP3 yeast inh: 4; NALP1 inh: 3; V-ATPase pH: 1; Rce1 inhib: active; CR mimetic SO: 84; PERK inh: -1

What do the screens show for `COc1ccc(C(CCNC(C)c2ccccc2)c2ccc(F)cc2)cc1` (stereo unspecified)?
NALP3 yeast inh: 29; NALP1 inh: 43*; V-ATPase pH: -1; Rce1 inhib: inactive; CR mimetic SO: 119; PERK inh: 0

How did O=c1c(=O)n(CCO)n(CCO)c(=O)n1CCO do in these assays?
V-ATPase pH: -1

What do the screens show for `O=C1c2cccc3c(N4CCOCC4)c([N+](=O)[O-])cc(c23)C(=O)N1c1cccc2ccccc12`?
NALP3 yeast inh: 21; NALP1 inh: 18; V-ATPase pH: 0; Rce1 inhib: inactive; CR mimetic SO: 89; PERK inh: 1

What do the screens show for `Cc1cc(Cl)n2ncc(-c3ccccc3)c2n1`?
NALP3 yeast inh: 22; NALP1 inh: 7; V-ATPase pH: 0; Rce1 inhib: inactive; CR mimetic SO: 107; PERK inh: 1

What do the screens show for `CCOc1c(Cl)cc(CNCC(C)C)cc1Cl`?
NALP3 yeast inh: 5; V-ATPase pH: 20*; Rce1 inhib: inactive; CR mimetic SO: 97; PERK inh: 1

Results for CCOC(=O)c1c(N2C(=O)C=CC2=O)sc(C)c1C ?
NALP3 yeast inh: 5; NALP1 inh: 53*; V-ATPase pH: 4; Rce1 inhib: inactive; CR mimetic SO: 118; PERK inh: 2

How did Cc1ccc([C@H]2C[C@@H](O)[C@H](n3cc(COC(=O)c4ccccc4)nn3)CN2C(=O)c2cccs2)cc1 do in these assays?
V-ATPase pH: -1

How did CCCCN(C)C(=S)Nc1ccc(Oc2ccccc2)cc1 do in these assays?
NALP3 yeast inh: 26; NALP1 inh: 29; V-ATPase pH: -2; Rce1 inhib: inactive; CR mimetic SO: 110; PERK inh: 1
